Bioassay records: PubChem BioAssay, National Center for Advancing Translational Sciences (NCATS)
The list is not random: actives were taken first. Their share in the collection is about 2.3%.
GLP-1R inv ag: inverse agonists of human GLP-1 receptor | P43220 | HEK293 GLP-1R CRE-luciferase, luminescence, 24 h; GLP-1R form is constitutively active | Potency, µM (top dose mostly 38.3 µM), for the others: top-dose activity change, negative = inhibition, usual class: inhibitors | actives 1.6% (n = 410,000) | AID 624417; note: % is set by controls: 0 for no effect and ±100 for the full control effect; nearly all actives have a fitted effect of over 55% in size
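qHTS in 1536-well format: reporter HEK293 cells expressing constitutive GLP-1R activity in DMEM + 10% Nu serum, 24 hr with compounds at 37 deg C, luminescence read after 12 min with detection reagent.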
GLP-1R agonist: activates the human GLP-1 receptor; HEK293 GLP-1R CRE-luciferase, luminescence, 4-6 h; cells express a hypersensitive GLP-1R form; actives 0.007% (n = 380,000); Potency, µM (doses to about 45.6 µM), for the others: top-dose activation, most hits filed as activators; note: % of control where 0% means no effect
PTHR1 ag: activates the human parathyroid hormone receptor PTHR1; Q03431; HEK293 GP2 PTHR1 cells, GloSensor cAMP luminescence, 1 h; Potency, µM (highest dose often 115 µM), for inactives: top-dose activation, hits mostly activators; actives 0.075% (n = 410,000); AID 743266; note: nearly all actives have a fitted effect of over 55% in size
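HEK-293-derived GP2 cells expressing PTHR1 and a GloSensor cAMP reporter, 3,000/well, plated overnight, given luciferin plus IBMX (each 0.5 mM as added) for 1 h at 37 °C, then compound for 1 h at 37 °C. Luminescence was read after 15 min at room temperature.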
GLS inh: blocks human kidney-isoform glutaminase activity. GLS enzymatic activity, qHTS titration. Potency, µM (top dose mostly 45.5 µM), for inactives: at the highest dose activity change, negative = inhibition, hits mostly inhibitors. actives 0.21% (n = 410,000); note: % is set by controls: 0 for no effect and ±100 for the full control effect
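Compounds were pin-transferred onto hKGA, after which L-glutamine (1 mM solution) and a detection mix of glutamate oxidase, HRP and Amplex Red were added. Initial and 30 min RT fluorescence reads were collected.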
GRP78 ERSR act: ER stress response induction in glioma. AID 602332. U87-MG GRP78 promoter luciferase reporter, 16 h. actives 0.02% (n = 420,000). Potency, µM, for inactives: top-dose activation, hits mostly activators; note: series mostly up to about 76 µM; % of control where 0% means no effect; nearly all actives have a fitted effect of over 35% in size
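Stably transfected U87-MG glioma cells carrying a GRP78-based luciferase sensor; 16 h compound incubation. Luminescence end-point read 10 min after Bright-Glo addition at room temperature.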
ALOX12 inh: ALOX12 (human) lipoxygenase inhibition; P18054; purified 12hLO, xylenol orange hydroperoxide absorbance; Potency, µM (top dose mostly 108 µM), for inactives: top-dose activity change, negative = inhibition, hits mostly inhibitors; actives 1.1% (n = 580,000); AID 1671190; note: % is set by controls: 0 for no effect and ±100 for the full control effect
Target sequence (P18054 whole entry, looked up): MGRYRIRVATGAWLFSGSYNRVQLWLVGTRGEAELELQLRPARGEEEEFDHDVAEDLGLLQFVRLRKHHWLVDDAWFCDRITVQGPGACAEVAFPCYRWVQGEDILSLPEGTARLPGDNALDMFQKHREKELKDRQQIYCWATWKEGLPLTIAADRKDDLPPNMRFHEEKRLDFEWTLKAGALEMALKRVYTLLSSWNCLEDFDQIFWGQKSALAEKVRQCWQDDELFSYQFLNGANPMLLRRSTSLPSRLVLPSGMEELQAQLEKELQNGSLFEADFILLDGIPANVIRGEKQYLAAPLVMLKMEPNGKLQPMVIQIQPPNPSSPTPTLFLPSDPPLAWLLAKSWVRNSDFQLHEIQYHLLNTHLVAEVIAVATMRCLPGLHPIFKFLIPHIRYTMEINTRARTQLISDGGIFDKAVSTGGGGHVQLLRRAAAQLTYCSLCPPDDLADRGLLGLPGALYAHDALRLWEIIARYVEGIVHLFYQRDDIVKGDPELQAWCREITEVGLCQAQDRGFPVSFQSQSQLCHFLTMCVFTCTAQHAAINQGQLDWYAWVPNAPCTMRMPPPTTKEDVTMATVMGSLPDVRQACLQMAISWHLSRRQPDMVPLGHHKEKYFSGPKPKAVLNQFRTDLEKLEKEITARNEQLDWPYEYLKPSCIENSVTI
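Purified human 12hLO (150 nM final) in 25 mM Hepes, 0.01% Triton X-100, pH 7.0 was preincubated 15 min at room temperature with compound. Then 40 uM arachidonic acid was added, 30 min. Hydroperoxide was read by Fe-XO absorbance ratio 573/405 nm.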
* marks the source's active call; other numbers are inactive results; i = inactive; ? = inconclusive; nt = no result shown; [ ] = another dose, or the depositor's remark. Calls come from the whole dose curve; as a rule, active = well fitted curve in the direction sought with a large enough effect; inconclusive = small, poorly fitted or top-dose-only effect, or another doubt; inactive = no such curve, though single readings can be large; an effect the other way counts as inactive or inconclusive. Potency is the fitted concentration of half-maximal effect.

SMILES | GLP-1R inv ag | GLP-1R agonist | PTHR1 ag | GLS inh | GRP78 ERSR act | ALOX12 inh
Cn1cc(C=C2C(=O)NC(=O)NC2=O)c2ccccc21 | 66.1% | 6.0% | -21.6% | -1.1% | 0.0% | 0.0%
CCN(CC)C(=O)c1ccc2c(c1)C1C(Cl)C(Sc3ccccc3[N+](=O)[O-])CC1C(C(=O)O)N2 (centres undefined) | -5.6% | 5.5% | 27.5% | ? | -4.1% | nt
O=C(Cc1ccccc1Cl)N1CCN(C2CCN(CCc3ccccc3)C2=O)CC1 (centres undefined) | nt | nt | nt | nt | nt | 70.0%
CCOC(=O)c1c(C)n(Cc2ccc3c(c2)OCO3)c2ccc(O)cc12 | 4.9% | 5.9% | -41.3% | nt | 7.3% | ?
COC(=O)[C@@H]1[C@@H](C(=O)OC)C2(c3ccccc3-c3ccccc32)N(c2ccc(Cl)cc2)N1C#N | 3.98µM* | -16.2% | -37.4% | 9.9% | -18.1% | -4.6%
O=C(c1cccs1)C1CCCN(Cc2nc(-c3ccccn3)no2)C1 (centres undefined) | nt | nt | nt | nt | nt | 51.8%
CC(C)(C)NC(=O)NC(O)C(Cl)(Cl)Cl (centres undefined) | nt | nt | nt | nt | nt | -21.2%
CCc1ccc(N2C(=O)NC(=O)/C(=C\C=C\c3ccco3)C2=O)cc1 | ? | 0.5% | -43.5% | -18.8% | -1.9% | 0.0%
C=C(C)[C@@]12OC3(c4ccccc4)O[C@@H]1C1[C@@H]4O[C@]4(CO)[C@@H](O)[C@]4(O)C(=O)C(C)=C[C@H]4[C@@]1(O3)[C@H](C)[C@H]2OC(=O)/C=C/C=C/c1ccccc1 (some centres undefined) | 2.82µM* | -2.3% | -82.7% | -2.0% | ? | nt
O=C1Nc2ccccc2CC12CN(Cc1ccncc1)C2 | nt | nt | nt | nt | nt | 6.2%[12.5 µM]
COc1ccc(-c2ccc3c(c2)CN(c2cccc(Cl)c2)Cc2cnnn2-3)cc1 | 19.3% | 8.4% | -21.8% | -4.3% | -3.6% | 17.8µM*
COc1cc2c(cc1Oc1cccc(N(C)C)c1)NC(=O)C21CCN(CC2CC2)CC1 | nt | nt | nt | nt | nt | 49.5%[176 µM]
O=c1[nH]c(=O)n(Cc2ccc(F)cc2)c(O)c1/C=N/Nc1ccccc1 | 4.47µM* | 0.1% | -7.6% | 1.1% | -3.2% | ?
CCN1CCN(C(=O)COc2ccc3c(=O)c(-c4ccccc4)coc3c2)CC1 | nt | nt | nt | nt | nt | 2.0%
Cc1ccc(OP(=O)(NCc2ccccc2)Oc2ccc(C)cc2)cc1 | 7.08µM* | 6.9% | -37.0% | -4.5% | -5.2% | ?
O=C(Cc1cccc(F)c1)N1CCN2CCS(=O)(=O)N(C3CC3)C(=O)C2C1 (centres undefined) | nt | nt | nt | nt | nt | 36.4%
Cc1[nH]nc2c1C(c1ccc(-c3cccc(Cl)c3)o1)SCC(=O)N2 (centres undefined) | nt | nt | nt | nt | nt | -40.8%
Cc1ccc(NP(=O)(Oc2ccccc2)Oc2ccccc2)cc1 | -48.4% | -2.8% | -38.6% | 1.5% | -2.4% | -4.9%
Cc1sc2c(c1C)C(c1ccc(F)cc1)=NCC(=O)N2CC(=O)Nc1ccccc1 | nt | nt | nt | nt | nt | -6.2%
CS(=O)(=O)NC[C@H]1C[C@@H]2CCN1C[C@@H]2CN1CCCCC1 | nt | nt | nt | nt | nt | 23.4%[176 µM]
O=C(COc1ccc2ccccc2c1)N1CCN(C2CCN(Cc3ccccc3)CC2)CC1 | ? | -9.6% | -8.3%[57.5 µM] | 6.1% | -3.5% | -14.7%
O=C(O)c1cccc2c1NC(c1cccc([N+](=O)[O-])c1)C1CC(Sc3ccccc3[N+](=O)[O-])C(Cl)C21 (centres undefined) | ? | 3.4% | -46.6% | 5.1% | -1.6% | 8.91µM*
Cc1ncc2c(n1)C[C@@H]1CC[C@H]2N1C(=O)c1nn(C)c2ccccc12 | nt | nt | nt | nt | nt | 40.5%
COC(=O)c1c(C)n(Cc2ccc3c(c2)OCO3)c2ccc(O)cc12 | 4.6% | 3.8% | -10.5%[57.5 µM] | -0.3% | -0.9% | 12.6µM*
O=C1NC(=O)C(=Cc2csc3ccccc23)C(=O)N1 | -2.8% | -6.0% | i | -5.6% | -11.0% | 39.8µM*
Cn1c(NN=O)nc2ccccc21 | 4.47µM* | 12.7% | -6.0% | -6.0% | -4.5% | -0.8%
O=C(COc1ccc2ccccc2c1)N1CCN(CC2CC3C=CC2C3)CC1 (centres undefined) | 8.91µM* | -0.7% | -16.0%[57.5 µM] | 12.8% | -3.5% | ?
COc1ccccc1CN1CCN(C(=O)COc2ccc3ccccc3c2)CC1 | 10µM* | -4.1% | -7.0% | 6.7% | -3.3% | ?
